Reference: PubChem BioAssay (NCATS)
Results filed as inconclusive are left out. Where a call stands in place of a potency, no number is given. Activity calls are given as the source filed them. Calls follow the shape of the dose curve; as a rule, active = well fitted inhibition curve with a large enough effect; inconclusive = small, poorly fitted or top-dose-only effect; inactive = flat fitted curve, though single readings scatter. Bridge positions count the residues as written; N and C are the ends. Square brackets hold non-standard residues; d marks the D form. Peptide text beside a SMILES is read from it. * marks the point of attachment. Ileψ(thiazoline)Cys = CC[C@H](C)[C@H](N)C1=N[C@H](C(=O)*)CS1; d(aIle) = CC[C@H](C)[C@@H](N)C(=O)O; dOrn = NCCC[C@@H](N)C(=O)O

Test system: CP192
Assay: qHTS profiling for inhibitors of Plasmodium falciparum proliferation (AID 504749); also: nearly all actives have a fitted effect of over 60% in size
Conditions: P. falciparum in erythrocytes, SYBR Green DNA, 72 h; series mostly up to 12.8 µM
Outline: (§1)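 Three-day growth assay of blood-stage parasites in erythrocytes (0.3% parasitemia, 2.5% hematocrit) at 37 C, 5% CO2, quantified by SYBR Green DNA staining after overnight detergent lysis.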
Potency is read from the fitted curve at half-maximal effect.

| Compound | Potency |
| --- | --- |
| C[C@@H]1C[C@H]2[C@@H]3C[C@H](F)C4=CC(=O)C=C[C@@]4(C)[C@]3(F)[C@H](O)C[C@]2(C)[C@@]1(O)C(=O)CO | inactive |
| C[C@H](O)Cn1cnc2c1c(=O)n(C)c(=O)n2C | inactive |
| CCCCC[C@H](O)/C=C\[C@@H]1[C@H](O)CC(=O)[C@@H]1CCCCCCC(=O)O | inactive |
| CC(=C(CCOP(=O)(O)O)SC(=O)c1ccccc1)N(C=O)Cc1cnc(C)nc1N | inactive |
| NC[C@@H]1O[C@@H](O[C@H]2[C@H](O)[C@H](O[C@@H]3O[C@H](CO)[C@@H](O)[C@H](N)[C@@H]3O)[C@@H](N)C[C@H]2N)[C@H](N)C[C@@H]1O | inactive |
| CCc1c(C)[nH]c2c1C(=O)[C@H](CN1CCOCC1)CC2 | inactive |
| C=C1c2c(Cl)ccc(O)c2C(O)=C2C(=O)[C@@]3(O)C(O)=C(C(N)=O)C(=O)[C@@H](N(C)C)[C@@H]3[C@@H](O)[C@H]12 | inactive |
| CCC(=O)OCC(=O)[C@@]1(OC(=O)CC)[C@H](C)C[C@@H]2[C@@H]3[C@H]([C@@H](O)C[C@@]21C)[C@]1(C)C=CC(=O)C=C1C[C@@H]3Cl | inactive |
| CC[C@H](C)[C@H](N)C1=N[C@H](C(=O)N[C@@H](CC(C)C)C(=O)N[C@@H](CCC(=O)O)C(=O)N[C@@H](C(=O)N[C@H]2CCCCNC(=O)[C@@H](CC(N)=O)NC(=O)[C@@H](CC(=O)O)NC(=O)[C@@H](Cc3cnc[nH]3)NC(=O)[C@@H](Cc3ccccc3)NC(=O)[C@@H]([C@@H](C)CC)NC(=O)[C@@H](CCCN)NC2=O)[C@@H](C)CC)CS1 ({Ileψ(thiazoline)Cys}-LE[d(aIle)]K[dOrn][d(aIle)][dF][dH][dD][dN]; lactam 4-C) | inactive |
| C[C@@H](CNC1CCCCC1)OC(=O)c1ccccc1 | inactive |
| Cc1ccsc1/C=C\C1=NCCCN1C | inactive |
| O=C(O)COCCN1CCN([C@@H](c2ccccc2)c2ccc(Cl)cc2)CC1 | inactive |
| C#C[C@]1(O)CC[C@@H]2[C@H]3CCC4=CCCC[C@@H]4[C@@H]3CC[C@@]21C | inactive |
| CC1(C)[C@@H](OC(=O)CCC(=O)O)CC[C@@]2(C)[C@H]1CC[C@@]1(C)[C@H]2C(=O)C=C2[C@H]3C[C@](C)(C(=O)O)CC[C@]3(C)CC[C@@]21C | inactive |
| C[C@H](CCC(=O)O)[C@H]1CC[C@@H]2[C@@H]3[C@@H](O)C[C@H]4C[C@@H](O)CC[C@@]4(C)[C@H]3CC[C@@]21C | inactive |
| CN1CCO[C@H](c2ccccc2)c2ccccc2C1 | inactive |

Test system: CP194
Assay: as above
Conditions: P. falciparum in erythrocytes, SYBR Green DNA, 72 h; series mostly up to 12.8 µM
Outline: as §1

| Compound | Potency |
| --- | --- |
| C[C@@H]1C[C@H]2[C@@H]3C[C@H](F)C4=CC(=O)C=C[C@@]4(C)[C@]3(F)[C@H](O)C[C@]2(C)[C@@]1(O)C(=O)CO | inactive |
| C[C@H](O)Cn1cnc2c1c(=O)n(C)c(=O)n2C | inactive |
| CC(=C(CCOP(=O)(O)O)SC(=O)c1ccccc1)N(C=O)Cc1cnc(C)nc1N | inactive |
| NC[C@@H]1O[C@@H](O[C@H]2[C@H](O)[C@H](O[C@@H]3O[C@H](CO)[C@@H](O)[C@H](N)[C@@H]3O)[C@@H](N)C[C@H]2N)[C@H](N)C[C@@H]1O | inactive |
| CCc1c(C)[nH]c2c1C(=O)[C@H](CN1CCOCC1)CC2 | inactive |
| CCC(=O)OCC(=O)[C@@]1(OC(=O)CC)[C@H](C)C[C@@H]2[C@@H]3[C@H]([C@@H](O)C[C@@]21C)[C@]1(C)C=CC(=O)C=C1C[C@@H]3Cl | inactive |
| CC[C@H](C)[C@H](N)C1=N[C@H](C(=O)N[C@@H](CC(C)C)C(=O)N[C@@H](CCC(=O)O)C(=O)N[C@@H](C(=O)N[C@H]2CCCCNC(=O)[C@@H](CC(N)=O)NC(=O)[C@@H](CC(=O)O)NC(=O)[C@@H](Cc3cnc[nH]3)NC(=O)[C@@H](Cc3ccccc3)NC(=O)[C@@H]([C@@H](C)CC)NC(=O)[C@@H](CCCN)NC2=O)[C@@H](C)CC)CS1 ({Ileψ(thiazoline)Cys}-LE[d(aIle)]K[dOrn][d(aIle)][dF][dH][dD][dN]; lactam 4-C) | inactive |
| O=C(N/N=C\c1ccc([N+](=O)[O-])o1)c1ccc(O)cc1 | 3.61 µM (active) |
| CCOC(=O)O[C@@H](C)OC(=O)[C@@H]1N2C(=O)[C@@H](NC(=O)[C@@H](N)c3ccccc3)[C@H]2SC1(C)C | inactive |
| Cc1cccc(CN2CCN([C@@H](c3ccccc3)c3ccc(Cl)cc3)CC2)c1 | inactive |
| Cc1ccsc1/C=C\C1=NCCCN1C | inactive |
| O=C(O)COCCN1CCN([C@@H](c2ccccc2)c2ccc(Cl)cc2)CC1 | inactive |
| C#C[C@]1(O)CC[C@@H]2[C@H]3CCC4=CCCC[C@@H]4[C@@H]3CC[C@@]21C | inactive |
| CC1(C)[C@@H](OC(=O)CCC(=O)O)CC[C@@]2(C)[C@H]1CC[C@@]1(C)[C@H]2C(=O)C=C2[C@H]3C[C@](C)(C(=O)O)CC[C@]3(C)CC[C@@]21C | inactive |
| C[C@H](CCC(=O)O)[C@H]1CC[C@@H]2[C@@H]3[C@@H](O)C[C@H]4C[C@@H](O)CC[C@@]4(C)[C@H]3CC[C@@]21C | inactive |
